Screening results: PubChem BioAssay, National Center for Advancing Translational Sciences (NCATS)
ALDH1A1 inh – ALDH1A1 (human) enzyme inhibition; P00352; Purified ALDH1A1, NADH fluorescence, propionaldehyde substrate; Potency, µM (highest dose often 75.3 µM), for the others: top-dose activity, negative = inhibition, most hits filed as inhibitors; 220,000 compounds, 7.3% hits; AID 1030;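 also: potency is read from the fitted curve at half-maximal effect; plate controls were no enzyme wells and a reference inhibitor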
PNC assembly inh – perinucleolar compartment assembly inhibition; PC3M PTB-GFP, PNC prevalence imaging, 16 h; stronger effect = lower value; activity change (PNC), negative = inhibition, % at 10 µM; 140,000 compounds, 3.1% hits; AID 2417;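 active = readout at or below -70, meaning at least 70% loss of cells showing the perinucleolar compartment, a nuclear body marking cancer cells; inconclusive = readout between -30 and a set limit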;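 also: plate controls were DMSO wells for no effect and camptothecin positive control wells for full effect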
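PC3M cells stably expressing PTB-GFP, 750–1000 cells/well, treated 16 h at 37 °C with compound (23 nl of library stock), in duplicate. After paraformaldehyde fixation and Hoechst stain, imaged at 20x; PNC prevalence scored by image analysis.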
HPGD block – blocks human HPGD enzyme activity; P15428; purified HPGD, NADH fluorescence kinetic, PGE2 substrate; Potency, µM, without a hit: at the top dose activity change, negative = inhibition, hits mostly inhibitors; 150,000 compounds, 4.3% hits; also: potency is read from the fitted curve at half-maximal effect
Target sequence (P15428 whole entry, looked up): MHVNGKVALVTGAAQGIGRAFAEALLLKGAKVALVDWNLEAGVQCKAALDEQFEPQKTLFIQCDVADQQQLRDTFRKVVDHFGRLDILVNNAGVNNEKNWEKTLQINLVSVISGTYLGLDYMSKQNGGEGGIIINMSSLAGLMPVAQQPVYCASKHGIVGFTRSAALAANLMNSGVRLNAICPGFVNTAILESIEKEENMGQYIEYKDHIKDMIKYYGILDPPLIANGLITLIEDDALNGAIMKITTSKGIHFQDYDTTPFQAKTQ
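NADH formation kinetics: reaction with 30 uM PGE2 and 1 mM NAD+ (final), 20 nM enzyme, Tris-HCl pH 8 with Tween 20, after 15 min compound preincubation at room temperature. Fluorescence change, last versus first of five reads.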
The depositor's hits bear a star. The list is not random: actives were taken first. Their share in the collection is about 11%. Unless noted, calls follow the shape of the dose curve; as a rule, active = well fitted inhibition curve with a large enough effect (not every such curve was filed as active); inconclusive = small, poorly fitted or top-dose-only effect, or another doubt; inactive = no such curve, though single readings can be large or run the other way. Unless noted, % is scaled to controls: 0 for no effect and ±100 for the full control effect.

`CC12CN3CC(C)(CN(C1)C3c1ccc(Cl)cc1Cl)C2O` (configuration not stated) gave ALDH1A1 inh 2%, PNC assembly inh 21 and HPGD block -4%.
Screening CCOc1cccc(=O)c2c(C)n(Cc3ccco3)c(C)c12 returned ALDH1A1 inh 2.2µM*, PNC assembly inh -100* and HPGD block inconclusive.
CCCc1[nH]nc2c1C(c1cccc(OC)c1)C(C#N)=C(N)O2 (configuration not stated) was read as ALDH1A1 inh 20µM*, PNC assembly inh 33 and HPGD block -1%.
`CCOC(=O)CSc1nc(-c2ccccn2)ncc1OC` gave ALDH1A1 inh 5%.
For CCCN1C(=O)COc2ccc(-c3n[nH]c(=O)c4ccccc34)cc21 the results were ALDH1A1 inh 9%.
Clc1ccccc1CN(Cc1ccco1)Cc1nnnn1C1CCCC1 was read as ALDH1A1 inh 2%, PNC assembly inh inconclusive and HPGD block -12%.
`CC(C)Cc1nnc(NS(C)(=O)=O)s1` gave ALDH1A1 inh 25µM*, PNC assembly inh 20 and HPGD block -19%.
`COc1ccc(-c2c(C)n([O-])c3c([n+]2=O)CCCCC3)cc1OC` gave ALDH1A1 inh 7%.
COc1ccc(C(=O)c2cc([N+](=O)[O-])ccc2N2CCCC2)cc1 was read as ALDH1A1 inh -2%, PNC assembly inh -12 and HPGD block -5%.
For CCCCN1C(=O)CCC(C(=O)O)C1c1ccccc1 (configuration not stated) the results were ALDH1A1 inh -2%, PNC assembly inh -102* and HPGD block -10%.
Cc1nc(NCCc2ccc(F)cc2)c(C#N)c(C)c1[N+](=O)[O-] was read as ALDH1A1 inh inconclusive, PNC assembly inh -23 and HPGD block -9%.
CCOc1cccc(/C=C2\NC(=S)N(c3ccccc3)C2=O)c1O was read as ALDH1A1 inh 20µM*.
For Cc1ccc(NC(=O)COC(=O)CNC(=O)c2ccco2)cc1 the results were ALDH1A1 inh 11%.
Screening COc1ccc(Nc2nc(N)nc(CSc3nc(C)cc(C)n3)n2)cc1 returned ALDH1A1 inh 1%.
For O=C(CSc1nnc2ccccn12)Nc1ccc(S(=O)(=O)N2CCOCC2)cc1 the results were ALDH1A1 inh 25µM*.
Screening COc1ccc(CSc2ncn[nH]2)cc1[N+](=O)[O-] returned ALDH1A1 inh inconclusive, PNC assembly inh 3 and HPGD block -7%.
CC(C)(C)NC(=O)C(OC(=O)c1cccs1)c1ccc(F)cc1 (configuration not stated) was read as ALDH1A1 inh 12%.
For CC(C)(C)C(=O)Nc1ccc(-c2cn3ccsc3n2)cc1 the results were ALDH1A1 inh -2%, PNC assembly inh -14 and HPGD block 0%.
Screening O=[N+]([O-])c1cccc(CNC2CCCCCC2)c1 returned ALDH1A1 inh 8%.
Screening O=C(NCC1CCCO1)C(c1ccc(F)cc1)N(Cc1ccc2c(c1)OCO2)C(=O)c1ccc(CN2CCOCC2)o1 (configuration not stated) returned ALDH1A1 inh 0%.
For COc1ccc(C(=O)N2CCC(C(=O)c3c(C)cc(C)cc3C)CC2)cc1 the results were ALDH1A1 inh 22µM*.
O=C(COC(=O)c1ccccc1)Nc1cccc(S(=O)(=O)NC2=NCCCCC2)c1 was read as ALDH1A1 inh 6%, PNC assembly inh -23 and HPGD block -9%.
For CCCCn1c(SC(C)C(=O)c2ccc(OC)cc2)nc2cc(S(N)(=O)=O)ccc21 (configuration not stated) the results were ALDH1A1 inh -10%, PNC assembly inh 12 and HPGD block -16%.
For COC(=O)c1ccc(-n2nc(C(F)(F)F)c3c2-c2ccoc2CC3)cc1 the results were ALDH1A1 inh inconclusive, PNC assembly inh 24 and HPGD block -12%.
For COc1ccc(NC(=O)CC2C(=O)N(c3ccc(Cl)cc3)C(=S)N2CCc2ccccn2)cc1 (configuration not stated) the results were ALDH1A1 inh 16µM*, PNC assembly inh 3 and HPGD block -19%.
For COc1cc(C(=O)O/N=C2\C=CC(=O)C(C)=C2)cc(OC)c1OC the results were ALDH1A1 inh 14µM*, PNC assembly inh 112 and HPGD block -15%.
For CCn1cc(C(=O)OC)c(=O)c2ccc(C)nc21 the results were ALDH1A1 inh 0%.
Screening Cn1c(CNC(=O)OC(C)(C)C)n[nH]c1=S returned ALDH1A1 inh 10%.
Screening CCOC(=O)c1nn(-c2ccc(Cl)cc2)c2nnc(Cc3ccc(C)cc3)c(=O)n12 returned ALDH1A1 inh inconclusive, PNC assembly inh -109* and HPGD block -3%.
For O=C(c1ccccc1)c1ccc(N2CCNCC2)cc1 the results were ALDH1A1 inh 28µM*, PNC assembly inh 56 and HPGD block -6%.
`O=c1[nH]c(CCC2CCCC2)nc2ccccc12` gave ALDH1A1 inh -1%, PNC assembly inh 51 and HPGD block 2%.
Screening CC1CCCCC1NC(=O)C1CCN(C(=O)NC2CCCCC2)CC1 (configuration not stated) returned ALDH1A1 inh -2%, PNC assembly inh inconclusive and HPGD block -12%.
Screening O=C(Cc1ccccc1)Nc1ccc(SC(F)F)cc1 returned ALDH1A1 inh -2%, PNC assembly inh inconclusive and HPGD block -13%.
For CCc1nc(SCC(=O)N2c3ccccc3CC2C)c2c(C)c(C)sc2n1 (configuration not stated) the results were ALDH1A1 inh -10%, PNC assembly inh inconclusive and HPGD block -15%.
COc1ccc(Cc2nnc3c4cnn(C)c4ncn23)cc1 was read as ALDH1A1 inh 2%, PNC assembly inh -86* and HPGD block -8%.
O=c1cc(-c2ccc(O)cc2)oc2ccccc12 was read as ALDH1A1 inh -5%.
C=CCc1c(C)nc(SC)nc1Nc1ccc(C(=O)O)cc1 was read as ALDH1A1 inh -2%, PNC assembly inh inconclusive and HPGD block -20%.
For CN(c1ccc(O)cc1)c1nc(-c2ccccc2)cs1 the results were ALDH1A1 inh 9%, PNC assembly inh inconclusive and HPGD block 16µM*.
Screening COc1ccc(OC)c(CN2CCN(C(=O)c3cccc4ccccc34)CC2)c1 returned ALDH1A1 inh 25µM*, PNC assembly inh inconclusive and HPGD block -13%.
For Cc1cc(C)c(C(N)=O)c(SCC(=O)c2ccc(Cl)cc2)n1 the results were ALDH1A1 inh -4%, PNC assembly inh 33 and HPGD block -1%.
For CC(C)C[C@H](N)CSSC[C@@H](N)CC(C)C the results were ALDH1A1 inh 2% and HPGD block -3%.
Screening O=C(CSCc1cccc(Cl)c1)NCc1ccc2c(c1)OCO2 returned ALDH1A1 inh inconclusive, PNC assembly inh 44 and HPGD block 13µM*.
CCn1c(C)nc2cc(C(=O)NNC(=S)Nc3ccc(Cl)cc3Cl)ccc21 was read as ALDH1A1 inh 3.5µM*, PNC assembly inh 0 and HPGD block inconclusive.
Screening CCc1ccc(C(=O)COC(=O)c2cncc(Br)c2)cc1 returned ALDH1A1 inh 12%.
For O=C(/C=C/c1ccc(Br)cc1)c1ccco1 the results were ALDH1A1 inh 15%, PNC assembly inh 48 and HPGD block -15%.
COC(=O)C1=C(C)Nc2nnnn2C1c1cccnc1 (configuration not stated) was read as ALDH1A1 inh -7%, PNC assembly inh 95 and HPGD block 35µM*.
